RGS12 GoLoco inh: RGS12 GoLoco-Gai1 interaction inhibition. P63096. hit rate 0.44% among 230,000. AID 880. Potency, µM (highest dose often 61.6 µM), for the others: at the top dose activity, negative = inhibition, hits mostly inhibitors. Gai1:RGS12 GoLoco peptide FP, rhodamine, 10 min; active = well fitted inhibition curve with a large enough effect, not every such curve was filed as active; inactive = no such curve, though single readings can be large or run the other way; note: % is set by controls: 0 for no effect and ±100 for the full control effect; nearly all actives have a fitted effect of over 30% in size
ERG Ets-DNA blk: blocks human ERG Ets domain binding to DNA | P11308 | fluorescence polarization, His-ERG Ets domain / labelled DNA | Potency, µM (titrated, usually from 76.9 µM), for inactives: at the highest dose FP activity, negative = inhibition, hits mostly inhibitors | hit rate 0.028% among 370,000; active = well fitted inhibition curve with a large enough effect in the polarisation, with a control signal flat; inconclusive = small, poorly fitted or top-dose-only effect, or effect the other way, or a change in a side signal; inactive = no such curve, though single readings can be large or run the other way; the % refers to the polarisation;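 note: polarization taken with two DNA probes labelled with fluorescein and Texas red; % of control where 0% means no effect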
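His-tagged ERG Ets domain (1 uM in the protein solution; 300mM KCl, 50mM Tris-HCl, 1mM EDTA, 1mM DTT, pH 7.5) received compound, then a probe mix of 5 nM fluorescein-DNA and 100nM Texas-615-DNA. Fluorescence polarization was read for both dyes.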
TRb SRC2 PPI: inhibitors of human thyroid hormone receptor beta-SRC2 interaction; P10828; TRbeta-SRC2 peptide binding, fluorescence polarization; receptor liganded with 1 µM T3; Potency, µM (series often up to 106 µM), inactives show top-dose activity change, negative = inhibition, usual class: inhibitors; hit rate 0.065% among 280,000; AID 1469;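 note: plate controls were bound peptide for no effect and peptide without receptor for full effect; nearly all actives have a fitted effect of over 50% in size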
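Quantitative HTS by FP: 0.6 uM TRb LBD, 20 nM labeled SRC2 20-mer, 1 uM T3, 5% DMSO; 5 hr ambient incubation; % activity per concentration and potencies from concentration series.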
TexasRed fluor: counter-screen for TRb-SRC2 inhibitors: fluorescence interference; hit rate 0.29% among 280,000; Potency, µM (highest dose often 106 µM), for inactives: top-dose fluorescence change, negative = quenching; AID 1479; TRb/SRC2 Texas Red total fluorescence interference; active = well fitted curve in either direction with a large enough effect; inconclusive = small, poorly fitted or top-dose-only effect; note: % is set by controls: 0 for no effect and ±100 for the full control effect
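Flags fluorescent or light-absorbing compounds by total fluorescence, S + 2P, at 555 nm excitation and 632 nm emission. Mixture: 20 nM Texas Red SRC2 peptide, 0.6 uM human TRb LBD, 1 uM T3, 5% DMSO; compound exposure 5 h at ambient temperature.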
RECQ1 helicase: RECQ1 (human) helicase inhibition; hit rate 0.54% among 240,000; RECQ1 DNA unwinding, red fluorescence kinetic read; AID 2549; P46063; Potency, µM (highest dose often 57.3 µM), without a hit: at the top dose activity, negative = inhibition, usual class: inhibitors;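 note: plate controls were vehicle for no effect and no enzyme for full effect; nearly all actives have a fitted effect of over 30% in size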
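RECQ1T1 50 nM; forked duplex (20 bp + 30-nt ss tails) 200 nM, ATP 2 mM final; pH 8.0, 2 mM MgCl2, 2.5 ug/ml poly(dI-dC); 15 min compound preincubation; discontinuous kinetic read over 2 h at RT.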
BLM helicase inh: inhibitors of human Bloom syndrome helicase BLM; P54132; recombinant BLM DNA unwinding, fluorescence dequenching; Potency, µM (highest dose often 56.1 µM), for inactives: at the highest dose activity change, negative = inhibition, hits mostly inhibitors; hit rate 0.2% among 350,000; AID 2528;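 note: plate controls were vehicle for no effect and no enzyme for full effect; nearly all actives have a fitted effect of over 35% in size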
* hit, by the source's call; [ ] = another dose, or the depositor's remark. A selection: hits, their analogues and other compounds. The true share with any hit is near 0.71%. Unless noted, calls come from the whole dose curve; as a rule, active = well fitted curve in the direction sought with a large enough effect; inconclusive = small, poorly fitted or top-dose-only effect, or another doubt; inactive = no such curve, though single readings can be large; an effect the other way counts as inactive or inconclusive. Potency is the fitted concentration of half-maximal effect.

Screening CCCCn1c(NC(=O)c2ccccc2)c(C#N)c2nc3ccccc3nc21 returned TRb SRC2 PPI 8.3%, TexasRed fluor -9.0%, RECQ1 helicase 3.55µM* and BLM helicase inh 1.58µM*.
Screening Nc1c(CO)nnn1-c1ccccc1 returned RGS12 GoLoco inh 3.16µM*, ERG Ets-DNA blk -1.6%, TRb SRC2 PPI -2.0%, TexasRed fluor -2.8%, RECQ1 helicase 10.0% and BLM helicase inh -9.0%.
Cc1ccc(Nc2nc(=O)c3cccnc3s2)cc1 was read as RGS12 GoLoco inh 7.4%, TRb SRC2 PPI 4.2%, TexasRed fluor -3.5%, RECQ1 helicase -3.8% and BLM helicase inh -1.8%.
`COc1ccc(Cl)cc1NC(=O)NCCc1c(C)nn(C)c1C` gave ERG Ets-DNA blk -1.3%, TRb SRC2 PPI 1.8%, TexasRed fluor -0.8% and BLM helicase inh -0.4%.
For COC(=O)c1ccc(OC)c(Cn2c(=O)n(-c3cccc(Cl)c3)c(=O)c3c2c2cc(C)ccc2n3C)c1 the results were ERG Ets-DNA blk -2.8%, TRb SRC2 PPI -5.1%, TexasRed fluor -3.3% and BLM helicase inh -7.7%.
Cc1cccc(OCCc2c(C)[nH]c(=S)[nH]c2=O)c1 was read as RGS12 GoLoco inh -5.5%, ERG Ets-DNA blk 28.2µM*, TRb SRC2 PPI -1.7%, TexasRed fluor -0.3%, RECQ1 helicase 3.9% and BLM helicase inh -1.4%.
For Cc1c(NC(=O)COC(=O)c2ccc(O)cc2)c(=O)n(-c2ccccc2)n1C the results were ERG Ets-DNA blk 6.0%.
Screening Cc1c2cc(O)c(=O)cc-2oc2cc(O)c(O)cc12 returned RGS12 GoLoco inh 7.94µM*, ERG Ets-DNA blk inconclusive, TRb SRC2 PPI -13.1%, TexasRed fluor 9.0%, RECQ1 helicase 10µM* and BLM helicase inh 14.1µM*.
For CCC(Cl)CC(Cl)C(Cl)C(Cl)C(Cl)C(C)Cl (configuration not stated) the results were RGS12 GoLoco inh -2.2%, TRb SRC2 PPI -17.0%, TexasRed fluor 0.1% and RECQ1 helicase -3.5%.
For C=C(C)C(=O)OCCOCCOCCOC(=O)C(=C)C the results were TRb SRC2 PPI 0.4%[201 µM] and TexasRed fluor -1.2%[201 µM].
`O=C1CC2(CCCC2)CC(=O)N1CCCCNC[C@H]1COc2ccccc2O1` gave RGS12 GoLoco inh 7.0%, TRb SRC2 PPI -5.4%, TexasRed fluor -1.5%, RECQ1 helicase -18.0% and BLM helicase inh 4.2%.
Cc1c(OC(=O)c2ccc([N+](=O)[O-])cc2)c2c(c[n+]1C)COC(C)(C)OC2 was read as RGS12 GoLoco inh 12.6µM*, ERG Ets-DNA blk -15.3%, TRb SRC2 PPI -10.8%, TexasRed fluor -1.0%, RECQ1 helicase inactive and BLM helicase inh -2.1%.
Screening COc1ccc(-c2ccc(NS(=O)(=O)c3ccc(F)c(C(F)(F)F)c3)cc2)nn1 returned ERG Ets-DNA blk 4.8%, TRb SRC2 PPI -4.2%, TexasRed fluor 224µM*[quencher] and BLM helicase inh -0.7%.
O=C(C=Cc1ccccc1)c1cc(Br)ccc1O was read as ERG Ets-DNA blk -0.1%.
`CC(=O)CSc1nnc2cc(C)c3cc(C)cc(C)c3n12` gave ERG Ets-DNA blk 1.2%, TRb SRC2 PPI -13.6%, TexasRed fluor 25.1µM*[quencher] and BLM helicase inh -4.7%.
Screening O=C(O)CSc1ncnc2scc(-c3ccccc3)c12 returned RGS12 GoLoco inh 2.3%, ERG Ets-DNA blk 14.8%, TRb SRC2 PPI -0.7%, TexasRed fluor -0.6%, RECQ1 helicase -3.0% and BLM helicase inh -8.0%.
`O=c1oc2cc(O)c(Cl)cc2c2ccccc12` gave RGS12 GoLoco inh 1.5%, ERG Ets-DNA blk -3.6%, TRb SRC2 PPI 1.6%, TexasRed fluor -3.7%, RECQ1 helicase 3.0% and BLM helicase inh 4.6%.

Screening data: PubChem, National Center for Advancing Translational Sciences (NCATS)
